Screens from PubChem BioAssay.
APOBEC3G inh: APOBEC3G (human) deaminase inhibition; recombinant A3G, ssDNA deamination FAM/TAMRA fluorescence; inhibition, % at 20 µM; actives 0.28% (n = 330,000);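 active = inhibition of at least 40% at 20 µM, with no more than 30% in the related APOBEC3A deaminase screen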
Target sequence (Q9HC16 whole entry, looked up): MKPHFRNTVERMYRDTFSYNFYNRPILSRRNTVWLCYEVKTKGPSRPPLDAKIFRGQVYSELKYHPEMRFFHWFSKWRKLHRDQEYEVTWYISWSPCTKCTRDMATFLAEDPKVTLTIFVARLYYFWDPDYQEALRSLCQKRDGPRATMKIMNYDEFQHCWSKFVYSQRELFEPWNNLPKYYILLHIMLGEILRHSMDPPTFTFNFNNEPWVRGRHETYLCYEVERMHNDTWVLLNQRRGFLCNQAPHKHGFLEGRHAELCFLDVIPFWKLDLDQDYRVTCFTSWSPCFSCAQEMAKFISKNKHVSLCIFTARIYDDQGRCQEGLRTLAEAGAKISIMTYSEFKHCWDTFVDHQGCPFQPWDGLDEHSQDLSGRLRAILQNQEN
A3A deaminase: inhibitors of human APOBEC3A DNA deaminase; actives 0.41% (n = 330,000); inhibition, % at 20 µM; P31941; recombinant A3A, FAM/TAMRA ssDNA deamination fluorescence;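 active = at least 40% inhibition at 20 µM here, with at most 30% in a related deaminase screen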
Target sequence (P31941 whole entry, looked up): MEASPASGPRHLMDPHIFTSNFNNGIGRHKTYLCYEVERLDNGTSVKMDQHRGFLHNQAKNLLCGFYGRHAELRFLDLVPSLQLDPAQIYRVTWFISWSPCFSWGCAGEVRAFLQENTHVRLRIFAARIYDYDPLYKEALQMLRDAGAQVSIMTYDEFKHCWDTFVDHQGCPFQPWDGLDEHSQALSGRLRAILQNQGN
NadD inh: NadD (S. aureus) enzyme inhibition | actives 0.78% (n = 360,000) | inhibition, % at 20 µM | purified NadD enzyme, colorimetric absorbance read-out; in the data active = inhibition above about 26%
Cardio protect: protects H9c2 cardiomyocytes from peroxide injury. actives 0.63% (n = 360,000). AID 588492. protection from H2O2 cell death, % at 20 µM. H2O2 injury protection, ATPLite, 2 h;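 active = compounds giving at least 50% protection of heart cells from peroxide-induced death in the single-dose screen, raw or plate-pattern-corrected value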
PfGluPho inh: PfG6PD (Plasmodium falciparum) enzyme inhibition | inhibition, % at 20 µM | PfGluPho enzyme, NADPH resazurin-diaphorase fluorescence | actives 0.78% (n = 350,000);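 active = inhibition reaching at least a set limit at 20 µM in the primary screen, cut at about 59% in these data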
TAG inh: inhibitors of triacylglycerol accumulation; H9c2 cells, Nile Red lipid (TAG) fluorescence; cells loaded with 200 µM oleic acid; inhibition, % at 12.5 µM; actives 0.66% (n = 230,000);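 active = pattern-corrected inhibition of lipid staining of at least 50% with the nuclear-stain viability signal not falling by more than 50%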
Numbers stand for hits; ! = not confirmed by another sample. Most compounds without a hit are left out; they make up all but 2.9% or so of the library.

Screening COc1ccc(NC(=O)c2cncc(Br)c2)cc1S(=O)(=O)N1CCCCC1 returned APOBEC3G inh inactive, A3A deaminase inactive, NadD inh inactive, Cardio protect inactive and PfGluPho inh inactive.
For O=C(NNC(=O)c1nc(Cl)ccc1Cl)c1ccc(F)cc1 the results were APOBEC3G inh inactive, A3A deaminase inactive, NadD inh inactive, Cardio protect inactive and PfGluPho inh inactive.
Screening CCc1nnc(NC(=O)C2=CCN(S(=O)(=O)c3ccc(F)cc3)CC2)s1 returned APOBEC3G inh inactive, A3A deaminase inactive, NadD inh inactive, Cardio protect inactive, PfGluPho inh inactive and TAG inh inactive.
For C=CCn1c(O)c(N=NC(=S)Nc2ccccc2F)c2cc(S(=O)(=O)N3CCOCC3)ccc21 the results were APOBEC3G inh inactive, A3A deaminase inactive, NadD inh 38, Cardio protect inactive, PfGluPho inh inactive and TAG inh inactive.
Screening Cc1cccc(C2CN(C)CCc3c2cc(O)c(O)c3Cl)c1 (stereo not drawn) returned APOBEC3G inh inactive, A3A deaminase inactive, NadD inh inactive, Cardio protect inactive, PfGluPho inh inactive and TAG inh inactive.
`CS(=O)(=O)N1CCC(C(=O)NCc2ccc(F)cc2)CC1` gave APOBEC3G inh inactive, A3A deaminase inactive, NadD inh inactive, Cardio protect inactive, PfGluPho inh inactive and TAG inh inactive.
`COc1cccc2c(SCC(=O)N/N=C/c3ccc(O)cc3O)cc(C)nc12` gave APOBEC3G inh inactive, A3A deaminase inactive, NadD inh inactive, Cardio protect 81, PfGluPho inh inactive and TAG inh inactive.
Cc1nn(Cc2ccc(C(=O)N3CCN(C(=O)c4ccco4)CC3)o2)c(C)c1[N+](=O)[O-] was read as APOBEC3G inh inactive, A3A deaminase inactive, NadD inh inactive, Cardio protect 54, PfGluPho inh inactive and TAG inh inactive.
Cc1sc2nc(CSCC(=O)N(C)CC(=O)Nc3ccc(F)cc3)[nH]c(=O)c2c1C was read as APOBEC3G inh inactive, A3A deaminase inactive, NadD inh inactive, Cardio protect 54, PfGluPho inh inactive and TAG inh inactive.
For COc1ccc(NC(=O)Nc2cccc3c2O[C@@H](CN(C)S(=O)(=O)c2cn(C)cn2)[C@@H](C)CN([C@H](C)CO)C3=O)cc1 the results were APOBEC3G inh inactive, A3A deaminase inactive, NadD inh inactive, Cardio protect inactive, PfGluPho inh inactive and TAG inh inactive.
For Cc1oc2c(C)c3oc(=O)c(CCC(=O)O)c(C)c3cc2c1-c1ccccc1 the results were APOBEC3G inh inactive, A3A deaminase inactive, NadD inh inactive, Cardio protect inactive and PfGluPho inh inactive.
CC(C)OCCCNC(=O)CCC(=O)NNc1nc2ccccc2c2nc(-c3ccccc3)nn12 was read as APOBEC3G inh inactive, A3A deaminase inactive, NadD inh inactive, Cardio protect 84.4 and PfGluPho inh inactive.
C=CCC[C@H](Cc1ccc(F)cc1)C(=O)OC[C@@H](Cc1c[nH]c2ccccc12)NC(=O)[C@H](CC=C)CC(=O)N(CCO)Cc1ccccc1 was read as APOBEC3G inh inactive, A3A deaminase inactive, NadD inh inactive, Cardio protect inactive, PfGluPho inh inactive and TAG inh 57.
Nc1ncccc1OCc1ccc(Cl)c(Cl)c1 was read as APOBEC3G inh inactive, A3A deaminase inactive, NadD inh inactive, Cardio protect inactive, PfGluPho inh inactive and TAG inh inactive.
Screening COC(=O)/C=c1/s/c(=C(/C#N)C(=O)N2CCCCC2)n(-c2ccccc2)c1=O returned APOBEC3G inh inactive, A3A deaminase inactive, NadD inh inactive, Cardio protect inactive and PfGluPho inh inactive.
CC1CCCC(C)N1C(=O)Cn1cc(/C=C2/C(=O)Nc3ccccc32)c2ccccc21 (stereo not drawn) was read as APOBEC3G inh inactive, A3A deaminase inactive, NadD inh 34.0, Cardio protect inactive, PfGluPho inh inactive and TAG inh inactive.
O=C(c1cc(-c2cccs2)nn1-c1ccccc1)N1CCN(S(=O)(=O)c2ccccc2)CC1 was read as APOBEC3G inh inactive, A3A deaminase inactive, NadD inh inactive, Cardio protect inactive, PfGluPho inh inactive and TAG inh inactive.
`COc1ccc(Br)cc1C1CC(=O)N2CN(Cc3ccccc3)CSC2=C1C#N` (stereo not drawn) gave APOBEC3G inh inactive, A3A deaminase inactive, NadD inh inactive, Cardio protect inactive, PfGluPho inh 71.5 and TAG inh inactive.
Screening Cc1ccc(/C=C/C(=O)c2ccccc(=O)c2O)cc1C returned NadD inh inactive, Cardio protect 75 and PfGluPho inh inactive.
CCn1c(SCC(=O)Nc2ccccc2N2CCCCC2)nc2c1c(=O)n(C)c(=O)n2C was read as APOBEC3G inh inactive, A3A deaminase inactive, NadD inh inactive, Cardio protect 62 and PfGluPho inh inactive.
`Cn1c(O)c(N=Nc2nc(-c3ccccc3)cs2)c2ccccc21` gave APOBEC3G inh inactive, A3A deaminase inactive, NadD inh inactive, Cardio protect 62 and PfGluPho inh inactive.
Screening O=C(CCCC(=O)n1cnc2ccccc21)n1cnc2ccccc21 returned APOBEC3G inh inactive, A3A deaminase inactive, NadD inh inactive, Cardio protect inactive, PfGluPho inh inactive and TAG inh inactive.
Screening CCOC(=O)C1=CCC(C(C)(C)C)N(S(=O)(=O)c2ccc(C)cc2)C1 (stereo not drawn) returned NadD inh inactive and Cardio protect inactive.
`COc1cc(OC)cc(C(=O)NNC(=O)c2ccccn2)c1` gave APOBEC3G inh inactive, A3A deaminase inactive, NadD inh inactive, Cardio protect 51.2 and PfGluPho inh inactive.
Cc1ccc(S(=O)(=O)N(C)C)cc1NC(=S)Nc1cccc2ccccc12 was read as APOBEC3G inh inactive, A3A deaminase inactive, NadD inh inactive, Cardio protect inactive and PfGluPho inh 61.
Cc1ccc(C)c(NC(=O)C(Sc2ncnc3ccccc23)c2ccccc2)c1 (stereo not drawn) was read as APOBEC3G inh inactive, A3A deaminase inactive, NadD inh inactive, Cardio protect 55 and PfGluPho inh inactive.
Screening NC(=S)N/N=C/c1ccc2ccccc2c1 returned APOBEC3G inh inactive, A3A deaminase inactive, NadD inh inactive, Cardio protect inactive and PfGluPho inh inactive.
For Cc1ccc2c(c1)nc1c3ccccc3nc(-c3ccccc3N)n21 the results were NadD inh inactive, Cardio protect 58.4, PfGluPho inh inactive and TAG inh inactive.
Screening O=C(COc1ccc(Cl)cc1)Nc1ccccc1C(=O)NCc1cccnc1 returned APOBEC3G inh inactive, A3A deaminase inactive, NadD inh inactive, Cardio protect inactive, PfGluPho inh inactive and TAG inh inactive.
